Source: PubChem BioAssay AID1508601 (ICCB-Longwood Screening Facility, Harvard Medical School, 2020)
Hit rate of the full screen: of about 5,700 compounds, about 85 (1%) were called active. No stated cut-off is given here; in the data, active means p53-positive nuclei above about 36% (passing the limit was not always enough); inactive means the rest. Shown is part of a subset that was picked to be rich in actives.

Legend:
[1] = nuclear p53 accumulation, HPV+ cells – imaging, p53-positive nuclei imaging, 24 h, 48 h (AID 1508601); conditions: 24/48 h
[2] = molecular target: Cellular tumor antigen p53 (Homo sapiens) (UniProt P04637); assay: as above; conditions: 24/48 h, stronger effect = higher value
Chain of Cellular tumor antigen p53 (Homo sapiens) (P04637 whole entry, looked up): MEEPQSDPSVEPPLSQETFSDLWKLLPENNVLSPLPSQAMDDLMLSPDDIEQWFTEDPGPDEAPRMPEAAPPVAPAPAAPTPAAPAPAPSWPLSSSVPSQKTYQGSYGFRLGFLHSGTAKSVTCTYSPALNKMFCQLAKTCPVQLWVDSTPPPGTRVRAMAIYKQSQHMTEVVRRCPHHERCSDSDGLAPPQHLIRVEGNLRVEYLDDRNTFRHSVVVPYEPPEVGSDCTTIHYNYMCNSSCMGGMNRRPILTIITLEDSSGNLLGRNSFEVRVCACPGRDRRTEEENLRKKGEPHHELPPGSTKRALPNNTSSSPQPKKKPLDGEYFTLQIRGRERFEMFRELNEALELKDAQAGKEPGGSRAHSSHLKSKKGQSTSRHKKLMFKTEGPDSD

[3] = measured here: cell number at 24 h, concentration not given here
[4] = measured here: cell number at 48 h, concentration not given here
[5] = measured here: p53 positive nuclei at 24 h, concentration not given here
[6] = measured here: cell number at 24 h, Library stock concentration: 80 uM
[7] = measured here: cell number at 24 h, Library stock concentration: 400 uM
[8] = measured here: cell number at 24 h, Library stock concentration: 2 mM
[9] = measured here: cell number at 24 h, Library stock concentration: 10 mM
[10] = measured here: cell number at 48 h, Library stock concentration: 80 uM
[11] = measured here: cell number at 48 h, Library stock concentration: 400 uM
[12] = measured here: cell number at 48 h, Library stock concentration: 2 mM
[13] = measured here: cell number at 48 h, Library stock concentration: 10 mM
[14] = Library stock concentration: 80 uM
[15] = Library stock concentration: 400 uM
[16] = Library stock concentration: 2 mM
[17] = Library stock concentration: 10 mM
[18] = measured here: p53 positive nuclei at 24 h, Library stock concentration: 80 uM
[19] = measured here: p53 positive nuclei at 24 h, Library stock concentration: 400 uM
[20] = measured here: p53 positive nuclei at 24 h, Library stock concentration: 2 mM
[21] = measured here: p53 positive nuclei at 24 h, Library stock concentration: 10 mM
[22] = measured here: cell number at 24 h, Library stock concentration: 46 uM
[23] = measured here: cell number at 24 h, Library stock concentration: 278 uM
[24] = measured here: cell number at 24 h, Library stock concentration: 1.67 mM
[25] = measured here: cell number at 48 h, Library stock concentration: 46 uM
[26] = measured here: cell number at 48 h, Library stock concentration: 278 uM
[27] = measured here: cell number at 48 h, Library stock concentration: 1.67 mM
[28] = Library stock concentration: 46 uM
[29] = Library stock concentration: 278 uM
[30] = Library stock concentration: 1.67 mM
[31] = measured here: p53 positive nuclei at 24 h, Library stock concentration: 46 uM
[32] = measured here: p53 positive nuclei at 24 h, Library stock concentration: 278 uM
[33] = measured here: p53 positive nuclei at 24 h, Library stock concentration: 1.67 mM
[34] = measured here: cell number at 24 h, Library stock concentration: 3.33 mM
[35] = measured here: cell number at 48 h, Library stock concentration: 3.33 mM
[36] = Library stock concentration: 3.33 mM
[37] = measured here: p53 positive nuclei at 24 h, Library stock concentration: 3.33 mM

**Q.** For CN(CC1COc2ccccc2O1)C(=O)Nc1nncs1 (stereo unspecified), which nuclei count, normalised [1, 3] is on record?
**A.** Its nuclei count, normalised is 103%.

**Q.** And the nuclei count, normalised [1, 4]?
**A.** The nuclei count, normalised was 104%.

**Q.** What about the p53-positive nuclei, normalised ([2]; concentration not given here) of the same compound?
**A.** The p53-positive nuclei, normalised was -0.215% (inactive).

**Q.** And the p53-positive nuclei, normalised [2, 5]?
**A.** The p53-positive nuclei, normalised was -0.0697%.

**Q.** With O=C1NCCCc2c1oc1ccc(O)cc21 as the compound, how does the nuclei count, normalised [1, 6] read?
**A.** Its nuclei count, normalised is 99.3%.

**Q.** What about the nuclei count, normalised [1, 7] of the same compound?
**A.** Its nuclei count, normalised is 92.2%.

**Q.** What about the nuclei count, normalised [1, 8] of the same compound?
**A.** Its nuclei count, normalised is 96.6%.

**Q.** And the nuclei count, normalised [1, 9]?
**A.** Its nuclei count, normalised is 89.4%.

**Q.** And the nuclei count, normalised [1, 10]?
**A.** The nuclei count, normalised was 104%.

**Q.** What about the nuclei count, normalised [1, 11] of the same compound?
**A.** Its nuclei count, normalised is 99.1%.

**Q.** What about the nuclei count, normalised [1, 12] of the same compound?
**A.** The nuclei count, normalised was 99.6%.

**Q.** And the nuclei count, normalised [1, 13]?
**A.** The nuclei count, normalised was 98.7%.

**Q.** And the p53-positive nuclei, normalised [2, 14]?
**A.** The p53-positive nuclei, normalised was -0.0796% (inactive).

**Q.** What about the p53-positive nuclei, normalised [2, 15] of the same compound?
**A.** Its p53-positive nuclei, normalised is -0.0299% (inactive).

**Q.** And the p53-positive nuclei, normalised [2, 16]?
**A.** The p53-positive nuclei, normalised was 0.259% (inactive).

**Q.** And the p53-positive nuclei, normalised [2, 17]?
**A.** The p53-positive nuclei, normalised was 0.273% (inactive).

**Q.** And the p53-positive nuclei, normalised [2, 18]?
**A.** Its p53-positive nuclei, normalised is -0.0621%.

**Q.** What about the p53-positive nuclei, normalised [2, 19] of the same compound?
**A.** The p53-positive nuclei, normalised was -0.105%.

**Q.** What about the p53-positive nuclei, normalised [2, 20] of the same compound?
**A.** Its p53-positive nuclei, normalised is 0.32%.

**Q.** What about the p53-positive nuclei, normalised [2, 21] of the same compound?
**A.** The p53-positive nuclei, normalised was 0.126%.

**Q.** What does the source list for O=C1NCCSc2c1sc1ccc(O)cc21?
**A.** nuclei count, normalised [1, 22]: 111%; nuclei count, normalised [1, 23]: 108%; nuclei count, normalised [1, 24]: 101%; nuclei count, normalised [1, 9]: 56.1%; nuclei count, normalised [1, 25]: 110%; nuclei count, normalised [1, 26]: 113%; nuclei count, normalised [1, 27]: 113%; nuclei count, normalised [1, 13]: 36.9%; p53-positive nuclei, normalised [2, 28]: -0.0208% (inactive); p53-positive nuclei, normalised [2, 29]: -0.288% (inactive); p53-positive nuclei, normalised [2, 30]: 0.37% (inactive); p53-positive nuclei, normalised [2, 17]: 60.9% (active); p53-positive nuclei, normalised [2, 31]: 0.0309%; p53-positive nuclei, normalised [2, 32]: -0.0893%; p53-positive nuclei, normalised [2, 33]: 0.2%; p53-positive nuclei, normalised [2, 21]: 4.05%

**Q.** With CCCCCCCCCCCCCCCCOC[C@H](CO)OC(C)=O as the compound, how does the nuclei count, normalised [1, 3] read?
**A.** Its nuclei count, normalised is 97.1%.

**Q.** What about the nuclei count, normalised [1, 4] of the same compound?
**A.** Its nuclei count, normalised is 102%.

**Q.** And the p53-positive nuclei, normalised ([2]; concentration not given here)?
**A.** The p53-positive nuclei, normalised was -0.0599% (inactive).

**Q.** What about the p53-positive nuclei, normalised [2, 5] of the same compound?
**A.** The p53-positive nuclei, normalised was 0.0467%.

**Q.** What does the source list for COc1ccc2nc3ccc(OC)cc3c(SCCCN)c2c1?
**A.** nuclei count, normalised [1, 6]: 111%; nuclei count, normalised [1, 7]: 114%; nuclei count, normalised [1, 8]: 103%; nuclei count, normalised [1, 9]: 81.6%; nuclei count, normalised [1, 10]: 119%; nuclei count, normalised [1, 11]: 115%; nuclei count, normalised [1, 12]: 109%; nuclei count, normalised [1, 13]: 90.5%; p53-positive nuclei, normalised [2, 14]: -0.0602% (inactive); p53-positive nuclei, normalised [2, 15]: -0.0191% (inactive); p53-positive nuclei, normalised [2, 16]: -0.0521% (inactive); p53-positive nuclei, normalised [2, 17]: 0.61% (inactive); p53-positive nuclei, normalised [2, 18]: -0.00591%; p53-positive nuclei, normalised [2, 19]: -0.136%; p53-positive nuclei, normalised [2, 20]: 0.00172%; p53-positive nuclei, normalised [2, 21]: 0.819%

**Q.** Which results are given for CC(=O)Nc1ccc(C(=O)Nc2ccccc2N)cc1?
**A.** nuclei count, normalised [1, 34]: 92.6%; nuclei count, normalised [1, 35]: 89.8%; p53-positive nuclei, normalised [2, 36]: 0.127% (inactive); p53-positive nuclei, normalised [2, 37]: -0.311%

**Q.** Which results are given for CC(C)C(C(=O)Nc1ccc(C(=O)NO)cc1)c1ccccc1 (stereo unspecified)?
**A.** nuclei count, normalised [1, 34]: 45.5%; nuclei count, normalised [1, 35]: 32%; p53-positive nuclei, normalised [2, 36]: 48.1% (active); p53-positive nuclei, normalised [2, 37]: 50.4%

**Q.** Which nuclei count, normalised [1, 3] does the source give for CC(C)[C@H](C(=O)Nc1ccc(C(=O)NO)cc1)c1ccccc1 here?
**A.** Its nuclei count, normalised is 80%.

**Q.** And the nuclei count, normalised [1, 4]?
**A.** The nuclei count, normalised was 65.6%.

**Q.** What about the p53-positive nuclei, normalised ([2]; concentration not given here) of the same compound?
**A.** The p53-positive nuclei, normalised was 9.18% (inactive).

**Q.** And the p53-positive nuclei, normalised [2, 5]?
**A.** Its p53-positive nuclei, normalised is 17.4%.

**Q.** For COc1ccc(F)cc1-c1cnn(CC(=O)Nc2cc(C)nn2C)c1, which nuclei count, normalised [1, 3] is on record?
**A.** The nuclei count, normalised was 95.8%.

**Q.** And the nuclei count, normalised [1, 4]?
**A.** The nuclei count, normalised was 92.9%.

**Q.** And the p53-positive nuclei, normalised ([2]; concentration not given here)?
**A.** Its p53-positive nuclei, normalised is 0.158% (inactive).

**Q.** What about the p53-positive nuclei, normalised [2, 5] of the same compound?
**A.** Its p53-positive nuclei, normalised is -0.0647%.

**Q.** For CCCCC/C=C/C/C=C/CCCCCCCC(=O)O, which nuclei count, normalised [1, 3] is on record?
**A.** The nuclei count, normalised was 108%.

**Q.** And the nuclei count, normalised [1, 4]?
**A.** The nuclei count, normalised was 108%.

**Q.** And the p53-positive nuclei, normalised ([2]; concentration not given here)?
**A.** Its p53-positive nuclei, normalised is -0.00219% (inactive).

**Q.** And the p53-positive nuclei, normalised [2, 5]?
**A.** Its p53-positive nuclei, normalised is -0.0851%.

**Q.** For Cc1cc(OCc2nnc(SC3CCCC3)n2-c2cccnc2)ccc1-c1ccc(S(C)(=O)=O)cc1, which nuclei count, normalised [1, 22] is on record?
**A.** Its nuclei count, normalised is 107%.

**Q.** What about the nuclei count, normalised [1, 23] of the same compound?
**A.** Its nuclei count, normalised is 112%.

**Q.** What about the nuclei count, normalised [1, 24] of the same compound?
**A.** The nuclei count, normalised was 74.2%.

**Q.** And the nuclei count, normalised [1, 34]?
**A.** Its nuclei count, normalised is 78.3%.

**Q.** And the nuclei count, normalised [1, 9]?
**A.** Its nuclei count, normalised is 53.9%.

**Q.** What about the nuclei count, normalised [1, 25] of the same compound?
**A.** The nuclei count, normalised was 114%.

**Q.** What about the nuclei count, normalised [1, 26] of the same compound?
**A.** The nuclei count, normalised was 110%.

**Q.** And the nuclei count, normalised [1, 27]?
**A.** The nuclei count, normalised was 69.2%.

**Q.** What about the nuclei count, normalised [1, 35] of the same compound?
**A.** The nuclei count, normalised was 66.8%.

**Q.** And the nuclei count, normalised [1, 13]?
**A.** Its nuclei count, normalised is 36.2%.

**Q.** And the p53-positive nuclei, normalised [2, 28]?
**A.** The p53-positive nuclei, normalised was -0.268% (inactive).

**Q.** And the p53-positive nuclei, normalised [2, 29]?
**A.** The p53-positive nuclei, normalised was -0.012% (inactive).

**Q.** What about the p53-positive nuclei, normalised [2, 30] of the same compound?
**A.** The p53-positive nuclei, normalised was 2.41% (inactive).

**Q.** What about the p53-positive nuclei, normalised [2, 36] of the same compound?
**A.** The p53-positive nuclei, normalised was 3.08% (inactive).

**Q.** What about the p53-positive nuclei, normalised [2, 17] of the same compound?
**A.** The p53-positive nuclei, normalised was 57.1% (active).

**Q.** And the p53-positive nuclei, normalised [2, 31]?
**A.** Its p53-positive nuclei, normalised is -0.152%.

**Q.** What about the p53-positive nuclei, normalised [2, 32] of the same compound?
**A.** Its p53-positive nuclei, normalised is -0.153%.

**Q.** What about the p53-positive nuclei, normalised [2, 33] of the same compound?
**A.** The p53-positive nuclei, normalised was 1.05%.

**Q.** What about the p53-positive nuclei, normalised [2, 37] of the same compound?
**A.** The p53-positive nuclei, normalised was 0.345%.

**Q.** What about the p53-positive nuclei, normalised [2, 21] of the same compound?
**A.** The p53-positive nuclei, normalised was 46.4%.
